Measured values taken from the supplement of paper PMC7411054.
Where a name gives a salt, the structure may show the parent alone.

How the values were obtained:
Assay in all cases: phenotypically active (imaging signature differs from DMSO and reproducible) at any of 0.3-9 uM (binary (1 = active, 0 = inactive)); higher = active
Details in all cases: treatment time: 24 h
A549-ACTB-RAB5A = tested on: A549-ACTB-RAB5A
Procedure, shortened: (§1)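 Fifteen gene-edited A549, HepG2 and WPMY1 reporter lines (BFP segmentation plus GFP and RFP/FusionRed markers) were treated at 0.3, 1, 3 or 9 µM for 24 h, four wells each, then imaged live. Live-cell features per well were normalised to DMSO control wells. Deviation required ≥3 of 4 wells beyond the 95th percentile of DMSO Euclidean distances, and reproducibility required median replicate Pearson correlation above the 95th percentile of non-replicates. Phenotypic activity needed both criteria.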

A549-CANX-COX4 = tested on: A549-CANX-COX4
Procedure, shortened: as §1

A549-GM130-SQSTM1 = tested on: A549-GM130-SQSTM1
Procedure, shortened: as §1

A549-TP53BP1-CLTA = tested on: A549-TP53BP1-CLTA
Procedure, shortened: as §1

A549-TUBA1B-RELA = tested on: A549-TUBA1B-RELA
Procedure, shortened: as §1

HepG2-ACTB-RAB5A = tested on: HepG2-ACTB-RAB5A
Procedure, shortened: as §1

HepG2-CANX-COX4 = tested on: HepG2-CANX-COX4
Procedure, shortened: as §1

HepG2-GM130-SQSTM1 = tested on: HepG2-GM130-SQSTM1
Procedure, shortened: as §1

HepG2-TP53BP1-CLTA = tested on: HepG2-TP53BP1-CLTA
Procedure, shortened: as §1

HepG2-TUBA1B-RELA = tested on: HepG2-TUBA1B-RELA
Procedure, shortened: as §1

WPMY1-ACTB-RAB5A = tested on: WPMY1-ACTB-RAB5A
Procedure, shortened: as §1

WPMY1-CANX-COX4 = tested on: WPMY1-CANX-COX4
Procedure, shortened: as §1

WPMY1-GM130-SQSTM1 = tested on: WPMY1-GM130-SQSTM1
Procedure, shortened: as §1

WPMY1-TP53BP1-CLTA = tested on: WPMY1-TP53BP1-CLTA
Procedure, shortened: as §1

WPMY1-TUBA1B-RELA = tested on: WPMY1-TUBA1B-RELA
Procedure, shortened: as §1

Measured: phenotypically active

CN1C(=O)CC(C)(c2ccccc2)C1=O (stereo not given) [methsuximide]
inactive: A549-ACTB-RAB5A 0 | A549-CANX-COX4 0 | A549-GM130-SQSTM1 0 | A549-TP53BP1-CLTA 0 | A549-TUBA1B-RELA 0 | HepG2-ACTB-RAB5A 0 | HepG2-CANX-COX4 0 | HepG2-GM130-SQSTM1 0 | HepG2-TP53BP1-CLTA 0 | HepG2-TUBA1B-RELA 0 | WPMY1-ACTB-RAB5A 0 | WPMY1-CANX-COX4 0 | WPMY1-GM130-SQSTM1 0 | WPMY1-TP53BP1-CLTA 0 | WPMY1-TUBA1B-RELA 0

CC(=O)N1CCN(C)CC1 [1-Acetyl-4-methylpiperazine hydrochloride]
inactive: A549-ACTB-RAB5A 0 | A549-CANX-COX4 0 | A549-GM130-SQSTM1 0 | A549-TP53BP1-CLTA 0 | A549-TUBA1B-RELA 0 | HepG2-ACTB-RAB5A 0 | HepG2-CANX-COX4 0 | HepG2-GM130-SQSTM1 0 | HepG2-TP53BP1-CLTA 0 | HepG2-TUBA1B-RELA 0 | WPMY1-ACTB-RAB5A 0 | WPMY1-CANX-COX4 0 | WPMY1-GM130-SQSTM1 0 | WPMY1-TP53BP1-CLTA 0 | WPMY1-TUBA1B-RELA 0

COc1ccc([C@@H]2CC(=O)c3c(O)cc(O)cc3O2)cc1O [Hesperetin]
inactive: A549-ACTB-RAB5A 0 | A549-CANX-COX4 0 | A549-GM130-SQSTM1 0 | A549-TP53BP1-CLTA 0 | A549-TUBA1B-RELA 0 | HepG2-ACTB-RAB5A 0 | HepG2-CANX-COX4 0 | HepG2-GM130-SQSTM1 0 | HepG2-TP53BP1-CLTA 0 | HepG2-TUBA1B-RELA 0 | WPMY1-ACTB-RAB5A 0 | WPMY1-CANX-COX4 0 | WPMY1-GM130-SQSTM1 0 | WPMY1-TP53BP1-CLTA 0 | WPMY1-TUBA1B-RELA 0

CNS(=O)(=O)CCc1ccc2[nH]cc(C3CCN(C)CC3)c2c1 [naratriptan]
inactive: A549-ACTB-RAB5A 0 | A549-CANX-COX4 0 | A549-GM130-SQSTM1 0 | A549-TP53BP1-CLTA 0 | A549-TUBA1B-RELA 0 | HepG2-ACTB-RAB5A 0 | HepG2-CANX-COX4 0 | HepG2-GM130-SQSTM1 0 | HepG2-TP53BP1-CLTA 0 | HepG2-TUBA1B-RELA 0 | WPMY1-ACTB-RAB5A 0 | WPMY1-CANX-COX4 0 | WPMY1-GM130-SQSTM1 0 | WPMY1-TP53BP1-CLTA 0 | WPMY1-TUBA1B-RELA 0

CO[C@H]1C=CO[C@@]2(C)Oc3c(C)c(O)c4c(O)c(c5c(nc6cc(C)ccn65)c4c3C2=O)NC(=O)C(C)=CC=C[C@H](C)[C@H](O)[C@@H](C)[C@@H](O)[C@@H](C)[C@H](OC(C)=O)[C@@H]1C [Rifaximin]
inactive: A549-ACTB-RAB5A 0 | A549-CANX-COX4 0 | A549-GM130-SQSTM1 0 | A549-TP53BP1-CLTA 0 | A549-TUBA1B-RELA 0 | HepG2-ACTB-RAB5A 0 | HepG2-CANX-COX4 0 | HepG2-GM130-SQSTM1 0 | HepG2-TP53BP1-CLTA 0 | HepG2-TUBA1B-RELA 0 | WPMY1-ACTB-RAB5A 0 | WPMY1-CANX-COX4 0 | WPMY1-GM130-SQSTM1 0 | WPMY1-TP53BP1-CLTA 0 | WPMY1-TUBA1B-RELA 0

OCCN1C[C@H](O)[C@@H](O)[C@H](O)[C@H]1CO [Miglitol]
inactive: A549-ACTB-RAB5A 0 | A549-CANX-COX4 0 | A549-GM130-SQSTM1 0 | A549-TP53BP1-CLTA 0 | A549-TUBA1B-RELA 0 | HepG2-ACTB-RAB5A 0 | HepG2-CANX-COX4 0 | HepG2-GM130-SQSTM1 0 | HepG2-TP53BP1-CLTA 0 | HepG2-TUBA1B-RELA 0 | WPMY1-ACTB-RAB5A 0 | WPMY1-CANX-COX4 0 | WPMY1-GM130-SQSTM1 0 | WPMY1-TP53BP1-CLTA 0 | WPMY1-TUBA1B-RELA 0

C[N+]1(C)CCC(=C(c2ccccc2)c2ccccc2)CC1 [diphemanil]
inactive: A549-ACTB-RAB5A 0 | A549-CANX-COX4 0 | A549-GM130-SQSTM1 0 | A549-TP53BP1-CLTA 0 | A549-TUBA1B-RELA 0 | HepG2-ACTB-RAB5A 0 | HepG2-CANX-COX4 0 | HepG2-GM130-SQSTM1 0 | HepG2-TP53BP1-CLTA 0 | HepG2-TUBA1B-RELA 0 | WPMY1-ACTB-RAB5A 0 | WPMY1-CANX-COX4 0 | WPMY1-GM130-SQSTM1 0 | WPMY1-TP53BP1-CLTA 0 | WPMY1-TUBA1B-RELA 0

CC(=O)[C@H]1CC[C@H]2[C@@H]3CCC4=CC(=O)CC[C@]4(C)[C@H]3CC[C@]12C [progesterone]
inactive: A549-ACTB-RAB5A 0 | A549-CANX-COX4 0 | A549-GM130-SQSTM1 0 | A549-TP53BP1-CLTA 0 | A549-TUBA1B-RELA 0 | HepG2-ACTB-RAB5A 0 | HepG2-CANX-COX4 0 | HepG2-GM130-SQSTM1 0 | HepG2-TP53BP1-CLTA 0 | HepG2-TUBA1B-RELA 0 | WPMY1-ACTB-RAB5A 0 | WPMY1-CANX-COX4 0 | WPMY1-GM130-SQSTM1 0 | WPMY1-TP53BP1-CLTA 0 | WPMY1-TUBA1B-RELA 0

CN(C)CCOC(c1ccc(Cl)cc1)c1ccccn1 (stereo not given) [carbinoxamine]
inactive: A549-ACTB-RAB5A 0 | A549-CANX-COX4 0 | A549-GM130-SQSTM1 0 | A549-TP53BP1-CLTA 0 | A549-TUBA1B-RELA 0 | HepG2-ACTB-RAB5A 0 | HepG2-CANX-COX4 0 | HepG2-GM130-SQSTM1 0 | HepG2-TP53BP1-CLTA 0 | HepG2-TUBA1B-RELA 0 | WPMY1-ACTB-RAB5A 0 | WPMY1-CANX-COX4 0 | WPMY1-GM130-SQSTM1 0 | WPMY1-TP53BP1-CLTA 0 | WPMY1-TUBA1B-RELA 0

CC(C)[C@](O)(c1ccc2cc(OC(F)F)c(OC(F)F)cc2c1)c1c[nH]nn1
inactive: A549-ACTB-RAB5A 0 | A549-CANX-COX4 0 | A549-GM130-SQSTM1 0 | A549-TP53BP1-CLTA 0 | A549-TUBA1B-RELA 0 | HepG2-ACTB-RAB5A 0 | HepG2-CANX-COX4 0 | HepG2-GM130-SQSTM1 0 | HepG2-TP53BP1-CLTA 0 | HepG2-TUBA1B-RELA 0 | WPMY1-ACTB-RAB5A 0 | WPMY1-CANX-COX4 0 | WPMY1-GM130-SQSTM1 0 | WPMY1-TP53BP1-CLTA 0 | WPMY1-TUBA1B-RELA 0

O=c1oc2c(O)c(O)cc3c(=O)oc4c(O)c(O)cc1c4c23 [Ellagic acid]
inactive: A549-ACTB-RAB5A 0 | A549-CANX-COX4 0 | A549-GM130-SQSTM1 0 | A549-TP53BP1-CLTA 0 | A549-TUBA1B-RELA 0 | HepG2-ACTB-RAB5A 0 | HepG2-CANX-COX4 0 | HepG2-GM130-SQSTM1 0 | HepG2-TP53BP1-CLTA 0 | HepG2-TUBA1B-RELA 0 | WPMY1-ACTB-RAB5A 0 | WPMY1-CANX-COX4 0 | WPMY1-GM130-SQSTM1 0 | WPMY1-TP53BP1-CLTA 0 | WPMY1-TUBA1B-RELA 0
